Source: PubChem BioAssay AID1863 (Southern Research Specialized Biocontainment Screening …, 2009)
Hit rate of the full screen: of about 300,000 compounds, about 480 (0.16%) were called active.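 How the source made its calls: active means inhibition over 29.93%, a cutoff 3 SD above the screen mean, later confirmed by dose response; inconclusive means inhibition over 29.93% but no dose response follow-up; inactive means inhibition at most 29.93% or unconfirmed.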 Not all results are given here. Measured potencies and affinities stand elsewhere.

Assay: inhibitors of PhoP regulon expression, primary screen, Salmonella Typhimurium, GFP reporter (AID 1863);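 further: 0% = low Mg2+ inducing control and 100% = high Mg2+ repressing control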
Conditions: S. Typhimurium PhoP-regulated promoter GFP reporter, 4 h; at 50 µM; stronger effect = higher value

inhibition, inactive:
CCOc1ncccc1C(=O)NCCCSc1ccccc1 4.02%, COc1ccc(Cl)cc1/C=C(\C#N)C(N)=O -5.64%, Cc1ccnc(SCCn2c(N3CCCCC3)nc3c2c(=O)[nH]c(=O)n3C)n1 2.87%, CC(=O)Nc1ccc(S(=O)(=O)NCc2cc(=O)n(C)c(=O)n2C)cc1 1.8%, CCOc1cc(C2/C(=C(/O)c3ccc(OC(C)C)cc3)C(=O)C(=O)N2CCCOC)ccc1O (stereo not given) -4.64%, CCc1cc2c3c(c1)/C(=C1/SC(N)=NC1=O)C(=O)N3C(C)(C)C=C2C 2.08%, Cc1cc(C)cc(CN2C(=O)NC3(CCCCCC3)C2=O)c1 -9.68%, CC(NCc1ccccc1O)c1ccccc1 (stereo not given) -3.45%, Oc1ccccc1CNCc1ccccc1 4.46%, CN(C)S(=O)(=O)c1cccc(NC(=O)c2ccc(S(=O)(=O)N3CCCC3)cc2)c1 -7.11%, CC(C)OCCCNc1nc2c(-c3ccccc3)nnn2c2ccccc12 -3.07%, COc1cc(NC(=O)Cn2cnc(S(=O)(=O)N3CCC(C)CC3)c2)cc(OC)c1OC -7.04%, CC[C@H]1OC(=O)[C@H](C)[C@@H](O[C@H]2C[C@@](C)(OC)[C@@H](O)[C@H](C)O2)[C@H](C)[C@@H](O[C@@H]2O[C@H](C)C[C@H](N(C)C)[C@H]2O)[C@](C)(O)C[C@@H](C)C(=NOCOCCOC)[C@H](C)[C@@H](O)[C@]1(C)O 2.91%, CC[C@H]1OC(=O)[C@H](C)[C@@H](O[C@H]2C[C@@](C)(OC)[C@@H](O)[C@H](C)O2)[C@H](C)[C@@H](O[C@@H]2O[C@H](C)C[C@H](N(C)C)[C@H]2O)[C@](C)(O)C[C@@H](C)C(=O)[C@H](C)[C@@H](O)[C@]1(C)O 6.93%, CCOC(=O)N/N=C\c1cccc(OC)c1OC/C=C/c1ccccc1 1.25%, COc1ccccc1CN1C[C@@H]2C[C@@H](c3[nH]c4c(C)cccc4c3C)N3CCC[C@@]23C1=O -4.79%, CCOc1cccc(C(=O)NNC(=O)CCC(=O)O)c1 4.57%, NC(=O)c1ccccc1OCC(=O)N1CCCc2ccccc21 -3.13%, Clc1ccc2nc(C3CCN(Cc4ccccc4)CC3)[nH]c2c1 18.6%, Cc1ccc(CN2CCC(c3nc4ccc(Cl)cc4[nH]3)CC2)cc1 22.6%, COc1ccc(Oc2ncnc3sccc23)cc1 9.87%, Cc1cc(=O)oc2cc(OCC3CC(c4ccc(Br)cc4)=NO3)ccc12 (stereo not given) -2.2%, Cc1ccc(Cl)cc1NC(=O)C1C2CCC(O2)C1C(=O)O (stereo not given) -0.09%, FC(F)(F)c1ccc(N/N=C/c2cccnc2)nc1 -0.8%, Fc1cccc(/C=N/Nc2ccccn2)c1 10.3%, CCOc1cc(C2C(C(=O)c3ccccc3)=C(C(=O)OC)Nc3nnnn32)ccc1O (stereo not given) -7.95%, CCOc1ccc(NC(=O)Cn2c(=O)oc3cc(Cl)ccc32)cc1 -5.34%, CC(O)(c1ccccc1)C(c1ccccc1)C1CCCCN1 (stereo not given) 5.86%, O[C@@H](c1cc(C(F)(F)F)nc2c(C(F)(F)F)cccc12)[C@H]1CCCCN1 9.26%, OC(c1cc(C(F)(F)F)nc2c(C(F)(F)F)cccc12)C1CCCCN1 (stereo not given) -7.43%, FC(F)(F)c1cc(-c2ccccc2)nc(NC2CCCC2)n1 2.27%, Cc1ccccc1CN1[C@@H]2c3ccccc3C[C@@H]2OCCS1(=O)=O 5.91%, Nn1c(SCC(=O)Nc2ccc3c(c2)OCO3)nncc1=O -10%, Cc1cccnc1NC(=O)c1ccc2c(c1)OCO2 5.72%, O=[N+]([O-])c1ccc(Cl)c2cccnc12 2.44%, O=[N+]([O-])c1ccc(O)c2cccnc12 4.87%, CN(Cc1cc([N+](=O)[O-])c2cccnc2c1O)C1CCCCC1 24.8%, O=[N+]([O-])c1cc([N+](=O)[O-])c2cccnc2c1Oc1ccccc1O 11.2%, O=[N+]([O-])c1cccc2c(Cl)ccnc12 -15%, O=[N+]([O-])c1ccc(O)c2ncccc12 -0.36%, Nc1nonc1C(=O)NCCNC(=O)c1cccs1 17.7%, O=C(O)C1CCN(C(=O)COc2ccc3c4c(c(=O)oc3c2)CCCC4)CC1 4.17%, COc1ccc(N2CCN(c3oc(-c4ccco4)nc3C#N)CC2)cc1 26.4%, COc1cc(S(=O)(=O)n2ccnc2)ccc1Br -8.94%, O=C(NCC1CCCO1)C(C(=O)c1ccc(F)cc1)n1ccccc1=O (stereo not given) 2.45%, COc1ccc(S(=O)(=O)n2oc(=O)cc2-c2ccccc2)cc1 -4.7%, CCN(CC)C(=S)Nc1ccc([N+](=O)[O-])cc1 3.9%, Oc1ccc(Cl)cc1CNn1cnnc1 18.7%, Oc1ccc(Cl)cc1CNc1ccccn1 14.1%, O=C(c1cc2c(=O)oc3ccccc3c2s1)N1CCOCC1 2%, CCOC(=O)NCC(C#CCN(CC)CC)N(CC)CC (stereo not given) 4.11%, O=C(O)CSc1cc(NS(=O)(=O)c2ccc(Cl)cc2)c2ccccc2c1O -5.26%, O=C(O)CSc1cc(NS(=O)(=O)c2ccc(Br)cc2)c2ccccc2c1O 0.22%, CC(C)Oc1ccc(C(=O)OC(C)C(=O)Nc2nc(-c3cccc([N+](=O)[O-])c3)cs2)cc1 (stereo not given) 3.69%, COc1ccc(CN2C3CCC2CC(NC(=O)c2cccc(F)c2)C3)cc1 (stereo not given) 5.59%, NCC12CC3CC(C1)CC(c1ccc(Cl)cc1)(C3)C2 10.5%, Cc1ccc(C23CC4CC(CC(CN)(C4)C2)C3)cc1 26.1%, CCOC(=O)N1CCN(C(=O)c2ccc(NS(C)(=O)=O)cc2)CC1 12.6%, O=C(NCCc1ccccc1)c1ccc(-c2ccc(F)cc2)o1 0.73%, CCSc1nc(N2CCOCC2)c2ccccc2n1 -4.32%, COc1cc(NC(=O)Cn2ccsc2=N)c(C)cc1[N+](=O)[O-] 0.16%, CCc1ccc2[nH]c3nc(N/N=C/c4cccc(O)c4)nnc3c2c1 1.71%, CC(=O)N/N=C/c1c(C)[nH]n(-c2ccccc2)c1=O 3.32%, Oc1ccc(/C=N\Nc2nncc(-c3ccccc3)n2)cc1 1.9%, COc1ccc(S(=O)(=O)NCC(=O)N(CC(=O)NCc2ccco2)Cc2ccc(F)cc2)cc1 6.01%, c1ccc(Nc2ccccn2)nc1 -3.66%, Oc1ccccc1Nc1ccccn1 0.2%, CCCc1[nH]nc2c1C(c1ccc(OC)c(Cn3nnc4ccccc43)c1)C(C#N)=C(N)O2 (stereo not given) 6.36%, CC(C)(C)OC(=O)N1CCN(C(=O)c2[nH]cnc2C(=O)N[C@@H](Cc2ccccc2)C(=O)OCc2ccccc2)CC1 7.86%, COc1ccc(OC)c(N2C(N)=NC(N)=NC23CCCC3)c1 -1.52%, O=C(Nc1nnc(-c2cccs2)o1)c1cccc(C(F)(F)F)c1 -1.86%, COc1cccc(C(=O)Nc2nnc(-c3cccs3)o2)c1 8.85%, CCn1c(=N)n(CC(=O)c2ccc(Br)s2)c2ccccc21 9.45%, N=c1n(CC(=O)c2cccs2)c2ccccc2n1Cc1ccccc1 -1.64%, Cc1nc2ccc(S(=O)(=O)NCC(=O)Nc3cccc(F)c3)cc2s1 0.67%, Nc1c(Cl)ncnc1N/N=C/c1ccncc1 -8.59%, Nc1c(Cl)ncnc1N/N=C/c1ccc2ccccc2n1 -18.8%, Cc1cc(CNC(=O)C2CCC(=O)N(Cc3cccc(C(F)(F)F)c3)C2)no1 (stereo not given) 8.7%, Cn1c(=O)c(=O)n(C)c2cc(S(=O)(=O)N3CCN(c4cccc(C(F)(F)F)c4)CC3)ccc21 -8.38%, COc1cccc(N(CC(=O)NC(C)c2ccccc2)S(C)(=O)=O)c1 (stereo not given) -3.79%, Nc1nnc(CC(=O)N/N=C/c2ccccc2OCc2ccccc2F)s1 2.44%, CSCC[C@H](NC(=O)Nc1ccc(S(N)(=O)=O)cc1)C(=O)O -5.86%, COC(=O)[C@H](CCSC)NC(=O)Nc1ccc(C)cc1 -5.05%, COc1cccc(OCc2cc(C(=O)N3CCN(c4ccccc4O)CC3)no2)c1 8.64%, CCCOc1ccc(C(=O)O)cc1 -6.14%, CCOc1ccc(C(=O)C(CCC(CN(C)C)C(=O)c2ccc(OCC)cc2)CN(C)C)cc1 (stereo not given) 17.1%, COCCn1c(SCC(=O)N2CCCCC2)nc2c([nH]c3ccccc32)c1=O -1.34%, Cc1ccc(C(=O)N/N=C\c2cc3c(cc2Br)OCO3)cn1 1.38%, O=C(N/N=C/c1ccccc1O)c1ccncc1 -5.2%, COc1ccc(C(=O)N/N=C/c2cc(Br)ccc2O)cc1OC -7.66%, O=C(N/N=C/c1cc(Br)c(O)c(Br)c1)c1cccnc1 -1.14%, O=C(N/N=C/c1cc(Br)ccc1O)c1ccncc1 3.11%, O=C(N/N=C/c1ccc(O)c([N+](=O)[O-])c1)c1ccncc1 -0.43%, O=C(N/N=C/c1cc(Br)c(O)c(Br)c1O)c1cccnc1 -3.91%, O=C(N/N=C/c1ccc(Cl)cc1Cl)c1ccncc1 3.86%
